SMN2 splice enh – qHTS Assay for Enhancers of SMN2 Splice Variant Expression; Potency, µM (highest dose often 46.1 µM), without a hit: at the top dose activity change, positive = activation, actives largely listed as activators; HEK293 SMN2-luciferase splicing reporter, luminescence, 30-36 h; 210,000 compounds, 2.8% hits; further: % of control where 0% means no effect; nearly all actives have a fitted effect of over 55% in size
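qHTS luciferase splicing reporter: luminescence rises when SMN2 exon 7 is included in transfected HEK293 cells. Compound exposure lasted 30-36 h at 37C, with 4.5 mM final sodium butyrate as control, followed by a ONE-Glo read.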
Rab9 prom act – qHTS Assay for Rab9 Promoter Activators; Huh7 Rab9 promoter-luciferase reporter, luminescence, 24 h; 320,000 compounds, 2.8% hits; Potency, µM (top dose mostly 9.22 µM), without a hit: at the highest dose activation, negative = inhibition, most hits filed as activators; AID 485297, 2010; further: % of control where 0% means no effect; nearly all actives have a fitted effect of over 60% in size
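Cells were plated at 1500 per well in reduced-serum medium with 10% FBS and left 2 h. Compound in DMSO was then added for 24 h at 37 °C. Reporter signal was read by luminescence after 10 min with luciferase detection reagent.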
FLuc counter – qHTS profiling assay for firefly luciferase inhibitor/activator using purifed enzyme and Km concentrations of substrates (counterscreen for miR-21 project). AID 588342, 2011. Luciferin 4-monooxygenase (Photinus pyralis), P08659. 360,000 compounds, 6.9% hits. Potency, µM (series often up to 57.5 µM), for inactives: at the top dose activity change, negative = inhibition, usual class: inhibitors. purified FLuc, Km substrates, luminescence inhibition;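 further: plate controls were vehicle for no effect and reference inhibitor for full effect; nearly all actives have a fitted effect of over 55% in size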
Target sequence (P08659 whole entry, looked up): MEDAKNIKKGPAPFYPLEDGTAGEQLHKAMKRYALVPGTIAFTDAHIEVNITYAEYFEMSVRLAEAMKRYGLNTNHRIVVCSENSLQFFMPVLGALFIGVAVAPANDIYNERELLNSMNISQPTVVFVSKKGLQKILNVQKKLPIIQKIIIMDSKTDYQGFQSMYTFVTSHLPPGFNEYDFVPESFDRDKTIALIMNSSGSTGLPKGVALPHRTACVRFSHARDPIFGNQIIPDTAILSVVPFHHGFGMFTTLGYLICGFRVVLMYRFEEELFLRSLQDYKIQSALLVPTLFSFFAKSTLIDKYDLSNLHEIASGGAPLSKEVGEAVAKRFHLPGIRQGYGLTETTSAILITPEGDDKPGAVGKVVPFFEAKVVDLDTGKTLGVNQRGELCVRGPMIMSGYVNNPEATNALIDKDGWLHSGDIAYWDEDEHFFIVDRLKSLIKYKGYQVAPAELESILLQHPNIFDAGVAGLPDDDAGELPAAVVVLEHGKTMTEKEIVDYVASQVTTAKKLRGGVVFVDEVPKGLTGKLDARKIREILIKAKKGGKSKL
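Purified P. pyralis luciferase (10nM final) with 10uM D-luciferin and 10uM ATP (Km levels) in 50mM Tris acetate pH 7.5, 10mM Mg acetate, 0.01% Tween-20, 0.05% BSA; qHTS 6-point titration, ~60 µM downward; luminescence read.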
ELG1 genotox – qHTS screen for small molecules that induce genotoxicity in human embryonic kidney (HEK293T) cells expressing luciferase-tagged ELG1; HEK293T ELG1-luciferase reporter, luminescence, 16 h; Potency, µM (top dose mostly 46 µM), for inactives: at the highest dose activity change, positive = activation, usual class: activators; 330,000 compounds, 1.3% hits; AID 504466, 2011; further: % of control where 0% means no effect; nearly all actives have a fitted effect of over 60% in size
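Reporter readout depends on ELG1 protein level, which increases with genetic stress. After 16 hr compound exposure at 37 °C, luciferase activity was quantified using ONE-Glo.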
NPC1 prom act – qHTS Assay for NPC1 Promoter Activators. Huh7 NPC1 promoter luciferase reporter, 24 h. Potency, µM (titrated, usually from 9.22 µM), without a hit: at the top dose activation, usual class: activators. 320,000 compounds, 2.4% hits. AID 485313, 2010; further: % of control where 0% means no effect; nearly all actives have a fitted effect of over 60% in size
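Stably transfected Huh7 (NPC1 promoter→luciferase), 1500 cells/well in Opti-MEM + 10% FBS, 2 h settle, then compound 24 h at 37 °C. Luminescence after 10 min with Amplite reagent.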
Starred values were filed as active, the others as inactive; ? = inconclusive; · = no result shown; [ ] = another dose, or the depositor's remark. An excerpt weighted towards active compounds, which were near 7.4% of everything screened. The call rests on the fitted dose curve; in most records, active means well fitted curve in the direction sought with a large enough effect; inconclusive means small, poorly fitted or top-dose-only effect, or another doubt; inactive means no such curve, though single readings can be large; an effect the other way counts as inactive or inconclusive. Potency means the concentration at half of the fitted maximal effect.

SMILES	SMN2 splice enh	Rab9 prom act	FLuc counter	ELG1 genotox	NPC1 prom act
O=C(Nc1ccsc1C(=O)O)c1cccc(C(F)(F)F)c1	·	?	9.5µM*	16µM*	3.2µM*
NC(=O)COc1ccc(C(=O)/C=C2/C(=O)Nc3ccccc32)cc1	·	-5%	11µM*	15%	3%
NC(=O)c1ccc[n+]([C@@H]2OC(COP(=O)([O-])OP(=O)(O)OCC3OC(n4cnc5c(N)ncnc54)C(OP(=O)(O)O)C3O)C(O)C2O)c1 (stereo not given in full)	-13%	·	·	·	·
COc1ccc(-c2ccc(SCC(=O)NC3CCCCC3)nn2)cc1	·	2.2µM*	1.7µM*	?	?
Cc1c(C(=O)NCc2ccccn2)oc2ccc(Br)cc12	·	?	?	15%	?
COc1cccc(OC)c1C(=O)Nc1cccc(-c2ccc3nncn3n2)c1	26%	-10%	-1%	17%	-7%
CC(C)(C)c1ccc(OCc2nc(-c3ccccn3)no2)c(Br)c1	13µM*	·	3µM*	·	·
O=C(Nc1ccc2nc(-c3cccnc3)[nH]c2c1)c1ccccc1F	0%	8%	15µM*	8%	1%
CCc1ccc(S(=O)(=O)Nc2ccc(-c3ccc(N4CCCC4)nn3)cc2)cc1	·	·	1%	·	·
NNC(=O)c1ccc(CSc2nc3ccccc3s2)cc1	-3%	16%	17µM*	7%	1%
COc1ccc(-c2cc3nc(N)cc(=O)n3[nH]2)cc1	9%	·	-13%	·	·
COc1ccc(Cl)cc1NC(=S)NNC(=O)c1cccs1	·	-10%	27µM*	-4%	-2%
O=C(/C=C/c1cccs1)N1CCN(c2ccccc2)CC1	-4%	?	?	7%	8%
COc1cccc(NC(=S)NC(=O)/C=C/c2ccco2)c1	·	25%	17µM*	?	5%
Cn1c(=S)oc2ccccc21	·	-6%	-2%	-3%	-4%
COc1ccc(NC(=O)C(C)n2nnc3sc(-c4ccccc4)cc3c2=O)cc1Cl (stereo not given)	-1%	·	6µM*	·	·
COc1ccc(NC(=O)Cn2c(=O)n(-c3ccc(C)cc3)c(=O)c3c2cnn3C)cc1	25%	·	1%	·	·
CCCCCc1ccc(-c2nnc(N)s2)cc1	·	?	21µM*	?	23%
Cc1ccc(CN(C(=O)c2ccc([N+](=O)[O-])cc2)c2ccccn2)cc1	·	·	-15%	·	·
COc1cccc(C(=O)Nc2ccc(C(=O)OCc3cc(=O)n4cc(C)sc4n3)cc2)c1	·	·	-13%	·	·
Cc1ccc2c(=O)cc(C(=O)Nc3sc4c(c3C(N)=O)CCCC4)oc2c1	10%	·	-1%	·	·
CC(=O)N1CCC2(CCCN(C(=O)Nc3cccc(C#N)c3)C2)CC1	7%	·	·	·	·
COC(=O)c1sccc1S(=O)(=O)N(CC(=O)Nc1cc(C)cc(C)c1)c1ccc(Cl)cc1	·	·	-10%	·	·
Cc1ccc(/C=N/OC(=O)c2nn(C)cc2Cl)cc1	-6%	11%	1.3µM*	8%	-2%
c1ccsc1	-10%	·	·	·	·
SMILES	SMN2 splice enh	Rab9 prom act	FLuc counter	ELG1 genotox	NPC1 prom act
COC(=O)Cc1ccc(NC(=S)N2CCCC(C)C2)cc1 (stereo not given)	?	?	1.5µM*	?	24%
CCOC(=O)Nc1nnc(-c2ccc(OC)c(OC)c2)s1	5.6µM*	6%	1%	4%	-3%
C[C@@H](Oc1ccc(Oc2cnc3ccc(Cl)cc3n2)cc1)C(=O)O	-39%	·	·	·	·
CCc1ccc2nc(NC(=O)CSCc3c(C)noc3C)sc2c1	?	20%	21µM*	8%	5%
CCCSc1nnc(NC(=O)Nc2ccccc2)s1	26%	?	?	3%	?
CCC1CCc2sc(C(=O)NCc3ccccn3)cc2C1 (stereo not given)	·	28%	15µM*	?	?
O=C(Cn1nnc(-c2ccccc2)n1)c1ccccc1	-14%	11%	?	10%	11%
O=C(COc1ccc(F)cc1)Nc1nnc(SCc2cc(=O)n3ccccc3n2)s1	·	·	-13%	·	·
Cc1cccn2cc(COc3ccc(-c4ccccc4)cc3)nc12	·	?	9.5µM*	?	?
COc1ccccc1C(=O)NC(=O)Nc1cccc(Cl)c1	·	4µM*	2.7µM*	?	?
CCOC(=O)c1sc(NC(=O)CC)c(C#N)c1C	0%	-3%	4%	21%	-11%
CCn1c(/C=C/c2c(C)[nH]c3ccccc23)nc2ccccc2c1=O	-6%[1.84 µM]	9%	-3%	7%	-2%
CSc1ccccc1OCc1cc(C(=O)N(C)Cc2ccc(C)o2)no1	·	4µM*	17µM*	?	?
N#CC[N+]1(Cc2ccccn2)CCCC1	-8%[9.22 µM]	·	·	·	·
COCC(=O)O	-18%	·	·	·	·
O=C(NCc1cccc(Cl)c1)C1CCCN(c2nn3cc(-c4ccc(F)cc4)nc3s2)C1 (stereo not given)	·	·	9.5µM*	·	·
Cc1cc(NC(=O)c2sccc2C)n(-c2cccc(Cl)c2)n1	-3%	3%	27µM*	3%	2%
O=c1c(-c2cc(-c3ccccc3)nc3c2COc2ccccc2-3)coc2ccc(Cl)cc12	3%	·	-6%	·	·
O=C(NC1CC1)c1cccc(NC(=O)c2cn3ccccc3n2)c1	·	3.2µM*	·	12%	?
O=C(CSc1nc2ccccc2[nH]1)N1CCCCC1	10µM*	3.5µM*	21µM*	8.2µM*	?
COc1ccccc1-n1cnc2cc(NCc3ccco3)ccc21	7%	5%	19µM*	?	-3%
CC(C)c1ccc(NC(=O)c2sccc2-n2cccc2)cc1	·	2.8µM*	?	5%	4µM*
Cc1sc(N)nc1-c1ccc(Oc2ccccc2)cc1	·	29%	24µM*	?	18%
Cc1ccc(NC(=O)Cn2c(=O)n(Cc3ccc(F)cc3)c(=O)c3cccnc32)cc1C	-1%	·	-2%	·	·
Cc1ccnc(NC(=O)CSc2ccc3c(c2)OCCO3)c1	·	5%	?	18µM*	18%

Assay outcomes as filed in PubChem BioAssay.
